# Assay results: PubChem BioAssay
# “And” between values parts separate entries of the source, which are not always exact repeats. Equal values may be shown once. The source made the active and inactive calls.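 The calls were made as follows, unless noted: active = thallium flux through the channel raised or lowered by more than 3 SD from vehicle-only wells, actives on both sides; inactive = the rest.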
# Columns and labels:
# [1] = stimulators of nuclear beta-catenin in C2C12, primary screen, imaging, WNT3A-conditioned medium, mouse C2C12, NPC library (AID 1117326; in the data active = nuclear beta-catenin stimulation mostly above about 4.2%, no sharp cut-off; inactive = mostly below about 10%); settings: stronger effect = higher value
# [2] = stimulators of insulin release from INS-1E, primary screen, cell-based, 5 mM glucose, NPC library (AID 1117329;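 active = compound raises insulin release from rat beta cells at 5 mM glucose, no numeric limit stated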); settings: rat INS-1E insulin secretion, at 10 µM, stronger effect = higher value
# [3] = growth inhibition of GSK3B-pretreated HCT116 cells – cell-based, CellTiter-Glo, 0.2 to 20 µM (AID 1117336;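 active = compounds lowering colon cancer cell viability after pretreatment blocking the GSK3B kinase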); settings: HCT116 viability after GSK3B inhibitor, at 20 µM, stronger effect = higher value
# [4] = inhibition of endothelial tube formation, primary screen, imaging, VEGF stimulated, CD31 staining, tube area, NPC library (AID 1117340;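 active = compound that reduces growth-factor-driven endothelial tube area in a mixed cell culture, no cutoff stated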); settings: VEGF-stimulated ADSC/ECFC co-culture, at 10 µM, stronger effect = higher value
# [5] = glucagon-like peptide 1 release enhancers, primary assay, NCI-H716 cell line, NPC library (AID 1117341;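 active = compound raises GLP1 secretion from the human gut endocrine cells, with no numeric limit stated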); settings: NCI-H716 cells, at 10 µM, stronger effect = higher value
# [6] = HCT116 colon cancer cell growth inhibition, primary screen, CellTiter-Glo luminescence, NPC library (AID 1117342;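 active = compounds that lower survival of HCT116 colon cancer cells in the luminescence readout, no numeric limit stated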); settings: at 20 µM (top of the series)
# [7] = CellTiter-Glo luminescent readout of SW480 viability loss, NPC library primary (AID 1117343;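 active = compounds that lower viability of the colon cancer cells in the luminescence readout, with no numeric limit stated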); settings: CellTiter-Glo luminescence; at 20 µM (top of the series)
# [8] = decreased DLD-1 cellular survival, CellTiter-Glo luminescent readout, NPC compound collection, primary HTS (AID 1117346;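 active = compounds that lower survival of DLD-1 colon cancer cells in the luminescence readout, no cutoff given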); settings: DLD-1 viability, CellTiter-Glo luminescence; at 20 µM (top of the series)
# [9] = biological target: 6-phosphogluconate dehydrogenase, decarboxylating (Homo sapiens) (UniProt P52209); assay: 6PGD enzyme inhibitors, primary screen, biochemical, human, recombinant enzyme, NADPH absorbance (AID 1159550;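 active = at least 20% inhibition of 6-phosphogluconate dehydrogenase activity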); settings: recombinant 6PGD, NADPH absorbance 341 nm; at 10 µM; stronger effect = higher value
# [10] = modulation of C. elegans fzo-1 (AID 1259413; call rule not given here;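 also: fzo-1 mutant C. elegans worms in liquid wells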); settings: C. elegans fzo-1 modulator screen, mean read-out; stronger effect = higher value
# [11] = differential killing of epithelial or mesenchymal cells, primary screen, imaging, PC-3E GFP, TEM4-18 mCherry, co-culture (AID 1345086;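 active = compounds killing one labelled cell type while sparing the other, by normalised counts and ratio limits, not self-fluorescent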;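 as to all read-outs here: cells exposed to compound for 72 h before imaging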;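 as to red/green cell ratio (normalised): normalised mesenchymal count divided by normalised epithelial count so high means epithelial killing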); settings: imaging cell counts, at 1 µM; for red/green cell ratio (normalised): actives lie on both sides, counts scaled to control wells, 1 = unselective
# [12] = sensitizers of A549 cells to miR-34 induction, primary screen, imaging, A549 dox-inducible miR-34, nuclei and caspase counts (AID 1347080;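 active = compounds whose cell count with miR-34 switched on is under 0.7 times the count with it off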); settings: A549 miR-34 inducible, Hoechst nuclei count, 48 h
# [13] = survival rescue of mitochondrial mutant cells in low glucose, primary screen, MELAS cybrids, Rieske KO mouse fibroblasts, CellTiter-Glo (AID 1508586;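 active = mean z-score across replicates of 1.96 or higher in either the MELAS or the Rieske mutant cell line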;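 also: z relative to plate mean and SD of compound and empty wells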)
# [14] = biological target: NAD(+) hydrolase SARM1 (Homo sapiens) (UniProt Q6SZW1); assay: SARM1 TIR NADase inhibitors, cell lysate, NAD-Glo luminescence (AID 1508614;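 active = compound whose remaining NAD level is above about 45 nM, limit read from the data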;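 also: higher remaining NAD means stronger inhibition of SARM1 NADase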); settings: SAM-TIR HEK293T lysate NADase, at 1 µM, stronger effect = higher value
# [15] = biological target: Mitogen-activated protein kinase 7 (Homo sapiens) (UniProt Q13164); assay: ERK5 transactivation activators in reporter cells, primary screen, cell-based, HTS (AID 1508626;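 active = luciferase signal above three times the same-plate solvent-only control wells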;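 also: luciferase driven by Gal4-ERK5 fusion binding five Gal4 sites before minimal TATA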); settings: HeLa Gal4-ERK5 transactivation, 18 h, at 5 µM, stronger effect = higher value
# [16] = system: F380Y; assay: modulators of BK channel variants, profiling panel, selectivity assay, cell-based, U2OS BacMam, thallium flux, beta subunits (AID 1259406); settings: at 30 µM;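 also: initial slope of Thallos dye fluorescence rise after thallium is added; log ratio against the mean of 0.3% DMSO vehicle wells on the same plate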
# [17] = system: F380Y/beta1; assay: as above; settings: at 30 µM
# [18] = system: F380Y/beta2Delta; assay: as above; settings: at 30 µM
# [19] = measured here: epithelial PC-3E GFP cell survival
# [20] = measured here: mesenchymal TEM4-18 mCherry cell survival
# [21] = MELAS cybrid survival, CellTiter-Glo 48 h, stronger effect = higher value
# [22] = Rieske KO mouse fibroblast survival, CellTiter-Glo 72 h
# Sequence of 6-phosphogluconate dehydrogenase, decarboxylating (Homo sapiens) (P52209 whole entry, looked up): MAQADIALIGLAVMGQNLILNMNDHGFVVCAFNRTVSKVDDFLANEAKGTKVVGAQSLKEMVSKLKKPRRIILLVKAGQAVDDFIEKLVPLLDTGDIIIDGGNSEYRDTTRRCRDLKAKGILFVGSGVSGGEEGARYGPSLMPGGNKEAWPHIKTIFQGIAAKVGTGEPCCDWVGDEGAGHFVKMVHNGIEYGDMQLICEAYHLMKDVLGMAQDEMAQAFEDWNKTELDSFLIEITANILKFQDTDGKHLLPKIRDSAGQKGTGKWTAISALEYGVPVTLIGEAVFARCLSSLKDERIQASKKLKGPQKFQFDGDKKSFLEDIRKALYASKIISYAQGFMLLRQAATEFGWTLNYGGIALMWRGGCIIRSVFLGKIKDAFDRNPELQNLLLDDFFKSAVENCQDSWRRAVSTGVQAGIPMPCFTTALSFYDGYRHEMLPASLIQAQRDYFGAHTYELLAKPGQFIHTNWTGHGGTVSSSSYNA
# Sequence of Mitogen-activated protein kinase 7 (Homo sapiens) (Q13164 whole entry, looked up, the tested form may be a part): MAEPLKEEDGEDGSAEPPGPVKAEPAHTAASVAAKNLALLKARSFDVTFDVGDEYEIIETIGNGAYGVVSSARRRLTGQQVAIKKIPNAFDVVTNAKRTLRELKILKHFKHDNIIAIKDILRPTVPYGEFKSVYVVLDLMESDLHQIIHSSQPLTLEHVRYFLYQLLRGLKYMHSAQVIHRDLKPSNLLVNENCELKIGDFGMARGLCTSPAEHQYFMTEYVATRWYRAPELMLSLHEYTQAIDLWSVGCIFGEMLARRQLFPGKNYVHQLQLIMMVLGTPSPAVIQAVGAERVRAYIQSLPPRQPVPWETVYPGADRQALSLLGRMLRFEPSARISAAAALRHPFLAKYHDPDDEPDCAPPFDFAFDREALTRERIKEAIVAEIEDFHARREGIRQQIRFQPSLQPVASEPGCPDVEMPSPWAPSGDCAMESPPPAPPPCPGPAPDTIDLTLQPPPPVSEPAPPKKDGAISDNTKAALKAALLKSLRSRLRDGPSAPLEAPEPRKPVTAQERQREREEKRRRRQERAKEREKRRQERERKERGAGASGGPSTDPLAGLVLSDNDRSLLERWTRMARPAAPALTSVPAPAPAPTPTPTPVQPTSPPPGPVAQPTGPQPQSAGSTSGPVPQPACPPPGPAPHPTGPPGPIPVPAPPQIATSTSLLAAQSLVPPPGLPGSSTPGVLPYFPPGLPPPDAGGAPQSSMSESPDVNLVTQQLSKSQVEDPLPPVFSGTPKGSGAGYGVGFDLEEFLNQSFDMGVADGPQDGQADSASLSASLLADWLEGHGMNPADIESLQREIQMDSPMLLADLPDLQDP
# Sequence of NAD(+) hydrolase SARM1 (Homo sapiens) (Q6SZW1 whole entry, looked up, the tested form may be a part): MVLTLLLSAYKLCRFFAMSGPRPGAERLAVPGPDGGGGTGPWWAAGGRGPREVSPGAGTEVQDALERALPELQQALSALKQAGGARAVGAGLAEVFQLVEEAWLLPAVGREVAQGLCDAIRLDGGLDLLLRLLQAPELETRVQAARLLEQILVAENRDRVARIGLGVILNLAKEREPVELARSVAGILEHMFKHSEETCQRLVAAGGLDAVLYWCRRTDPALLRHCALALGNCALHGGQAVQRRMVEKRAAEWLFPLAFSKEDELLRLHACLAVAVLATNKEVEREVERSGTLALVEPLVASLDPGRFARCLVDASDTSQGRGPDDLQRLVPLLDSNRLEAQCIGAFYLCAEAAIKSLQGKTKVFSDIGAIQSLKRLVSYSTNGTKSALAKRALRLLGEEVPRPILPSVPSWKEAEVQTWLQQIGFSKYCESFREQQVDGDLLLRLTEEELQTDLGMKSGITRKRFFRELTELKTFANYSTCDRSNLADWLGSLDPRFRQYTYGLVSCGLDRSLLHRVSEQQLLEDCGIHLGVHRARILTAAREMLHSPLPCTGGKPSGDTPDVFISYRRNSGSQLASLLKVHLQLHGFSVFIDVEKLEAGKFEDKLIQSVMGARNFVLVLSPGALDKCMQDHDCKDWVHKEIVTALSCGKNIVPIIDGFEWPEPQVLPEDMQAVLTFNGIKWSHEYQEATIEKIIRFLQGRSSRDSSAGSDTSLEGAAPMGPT
smiles,measurement,setting,value
NS(=O)(=O)c1cc2c(cc1C(F)(F)F)NC(Cc1ccccc1)NS2(=O)=O (stereo not given),nuclear beta-catenin stimulation,[1]; at 10 µM,0.1% (inactive)
same,nuclear beta-catenin stimulation,"[1]; stimulation, at 2 µM",1.7%
same,insulin secretion stimulation,[2],0.8% (inactive)
same,viability decrease,[3],-5.2% (inactive)
same,tube area decrease,[4],-25.6% (inactive)
same,GLP1 secretion stimulation,[5],1.6% (inactive)
same,inhibition of viability,[6],-9.63% (inactive)
same,viability decrease (inhibition),[7],18.1% (inactive)
same,viability decrease (inhibition),[8],-18.1% (inactive)
same,inhibition,[9],-18.8% (inactive)
same,mean signal,[10],239 (inactive)
same,red/green cell ratio (normalised),[11],1.09 (inactive)
same,normalised cell number,[11]; [19],1.12
same,normalised cell number,[11]; [20],1.22
same,fold change,"[12]; stronger effect = lower value, cell number ratio, induced over uninduced",0.994 (inactive) and 0.853 (inactive) and 0.857 (inactive)
same,fold change,[12]; measured here: relative caspase fold change +Dox/-Dox,3.31 and 1.41 and 3.71
same,cell count,"[12]; measured here: total cells with miR-34 induction, stronger effect = lower value",10000 and 8170 and 11600
same,cell count,[12]; measured here: total cells without miR-34 induction,10100 and 9580 and 13500
same,z-score,[13]; [21],0.478 (inactive)
same,z-score,[13]; [22],-0.203
same,remaining NAD,[14],10 nM (inactive)
same,luciferase signal,[15],36 AU (inactive)
same,log fold change Tl+ flux,[16],0.0508 (inactive)
same,log fold change Tl+ flux,[17],-0.0798 (inactive)
same,log fold change Tl+ flux,[18],0.0485 (inactive)
NS(=O)(=O)c1cc2c(cc1Cl)NC=NS2(=O)=O,nuclear beta-catenin stimulation,[1]; at 10 µM,-0.3% (inactive)
same,nuclear beta-catenin stimulation,"[1]; stimulation, at 2 µM",3%
same,insulin secretion stimulation,[2],-0.7% (inactive)
same,viability decrease,[3],-4.3% (inactive)
same,tube area decrease,[4],3.2% (inactive)
same,GLP1 secretion stimulation,[5],1.5% (inactive)
same,inhibition of viability,[6],-1.55% (inactive)
same,viability decrease (inhibition),[7],5.5% (inactive)
same,viability decrease (inhibition),[8],-6.2% (inactive)
same,inhibition,[9],11.5% (inactive)
same,mean signal,[10],245 (inactive)
same,red/green cell ratio (normalised),[11],1.16 (inactive)
same,normalised cell number,[11]; [19],0.39
same,normalised cell number,[11]; [20],0.45
same,z-score,[13]; [21],-0.0786 (inactive) and 0.00114 (inactive)
same,z-score,[13]; [22],0.72 and -0.309
same,remaining NAD,[14],10 nM (inactive)
same,luciferase signal,[15],52 AU (inactive)
same,log fold change Tl+ flux,[16],0.0512 (inactive)
same,log fold change Tl+ flux,[17],0.0165 (inactive)
same,log fold change Tl+ flux,[18],-0.00499 (inactive)
Cc1cn([C@H]2C[C@H](N=[N+]=[N-])[C@@H](CO)O2)c(=O)[nH]c1=O,nuclear beta-catenin stimulation,[1]; at 10 µM,1.2% (inactive)
same,nuclear beta-catenin stimulation,"[1]; stimulation, at 2 µM",1.3%
same,insulin secretion stimulation,[2],-1.7% (inactive)
same,viability decrease,[3],4.9% (inactive)
same,tube area decrease,[4],18.1% (inactive)
same,GLP1 secretion stimulation,[5],-0.1% (inactive)
same,inhibition of viability,[6],2.4% (inactive)
same,viability decrease (inhibition),[7],-5.4% (inactive)
same,viability decrease (inhibition),[8],-4.95% (inactive)
same,inhibition,[9],13.6% (inactive)
same,mean signal,[10],236 (inactive)
same,red/green cell ratio (normalised),[11],1.03 (inactive)
same,normalised cell number,[11]; [19],1.06
same,normalised cell number,[11]; [20],1.09
same,z-score,[13]; [21],1.37 (inactive) and 1.42 (inactive)
same,z-score,[13]; [22],0.0413 and -0.28
same,remaining NAD,[14],10 nM (inactive)
same,luciferase signal,[15],44 AU (inactive)
same,log fold change Tl+ flux,[16],-0.00123 (inactive)
same,log fold change Tl+ flux,[17],0.0379 (inactive)
same,log fold change Tl+ flux,[18],0.00186 (inactive)
COC(=O)Nc1nc2ccc(C(=O)c3ccccc3)cc2[nH]1,nuclear beta-catenin stimulation,[1]; at 10 µM,78.6% (active)
same,nuclear beta-catenin stimulation,"[1]; stimulation, at 2 µM",42.2%
same,insulin secretion stimulation,[2],-0.3% (inactive)
same,viability decrease,[3],10.7% (inactive)
same,tube area decrease,[4],102% (active)
same,GLP1 secretion stimulation,[5],2.2% (inactive)
same,inhibition of viability,[6],56.4% (active)
same,viability decrease (inhibition),[7],27.7% (active)
same,viability decrease (inhibition),[8],51.5% (active)
same,inhibition,[9],0.811% (inactive)
same,mean signal,[10],274 (inactive)
same,red/green cell ratio (normalised),[11],1.27 (inactive)
same,normalised cell number,[11]; [19],0.23
same,normalised cell number,[11]; [20],0.29
same,z-score,[13]; [21],0.18 (inactive) and -0.728 (inactive) and -2.21 (inactive)
same,z-score,[13]; [22],0.0815 and 0.438 and 0.923
same,remaining NAD,[14],10 nM (inactive)
same,luciferase signal,[15],28 AU (inactive)
same,log fold change Tl+ flux,[16],-0.0365 (inactive)
same,log fold change Tl+ flux,[17],0.0198 (inactive)
same,log fold change Tl+ flux,[18],-0.00923 (inactive)
NC(=O)N1c2ccccc2CC(=O)c2ccccc21,nuclear beta-catenin stimulation,[1]; at 10 µM,5.2% (inactive)
same,nuclear beta-catenin stimulation,"[1]; stimulation, at 2 µM",1.3%
same,insulin secretion stimulation,[2],-0.8% (inactive)
same,viability decrease,[3],-2.9% (inactive)
same,tube area decrease,[4],0.9% (inactive)
same,GLP1 secretion stimulation,[5],0% (inactive)
same,inhibition of viability,[6],14.9% (inactive)
same,viability decrease (inhibition),[7],5.4% (inactive)
same,viability decrease (inhibition),[8],15.6% (inactive)
same,inhibition,[9],8.8% (inactive)
same,mean signal,[10],241 (inactive)
same,red/green cell ratio (normalised),[11],1.05 (inactive)
same,normalised cell number,[11]; [19],1.04
same,normalised cell number,[11]; [20],1.09
same,z-score,[13]; [21],-0.278 (inactive) and 0.355 (inactive) and 0.309 (inactive)
same,z-score,[13]; [22],-1.12 and 0.011 and -0.438
same,remaining NAD,[14],10 nM (inactive)
same,luciferase signal,[15],56 AU (inactive)
same,log fold change Tl+ flux,[16],-0.0346 (inactive)
same,log fold change Tl+ flux,[17],-0.0277 (inactive)
same,log fold change Tl+ flux,[18],-0.0162 (inactive)
CCc1nc(N)nc(N)c1-c1ccc(Cl)cc1,nuclear beta-catenin stimulation,[1]; at 10 µM,72.4% (active)
same,nuclear beta-catenin stimulation,"[1]; stimulation, at 2 µM",69.7%
same,insulin secretion stimulation,[2],1.3% (inactive)
same,viability decrease,[3],18.7% (inactive)
same,tube area decrease,[4],16.8% (inactive)
same,GLP1 secretion stimulation,[5],-0.3% (inactive)
same,inhibition of viability,[6],56.7% (active)
same,viability decrease (inhibition),[7],95.5% (active)
same,viability decrease (inhibition),[8],35% (inactive)
same,inhibition,[9],5.34% (inactive)
same,mean signal,[10],234 (inactive)
same,red/green cell ratio (normalised),[11],0.84 (inactive)
same,normalised cell number,[11]; [19],0.9
same,normalised cell number,[11]; [20],0.75
same,z-score,[13]; [21],-0.337 (inactive) and 1.11 (inactive)
same,z-score,[13]; [22],0.731 and -0.178
same,remaining NAD,[14],10 nM (inactive)
same,luciferase signal,[15],104 AU (inactive)
same,log fold change Tl+ flux,[16],0.0572 (inactive)
same,log fold change Tl+ flux,[17],-0.116 (inactive)
same,log fold change Tl+ flux,[18],0.0521 (inactive)
